# Results: PubChem BioAssay (NCI)
# The panel holds about 79,000 compounds, 15% with a hit somewhere; the sample as a whole holds those more often. Values without a mark were called inactive. Active and inactive are the calls of the source. Rule as the data show it: active = growth inhibition above about 70%; inactive = the rest.
# Experiments:
# [1] = NCI Yeast Anticancer Drug Screen. Data for the rad50 strain (AID 155);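 also: 0% = growth of vehicle-only cultures of the same strain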; conditions: S. cerevisiae rad50 strain growth inhibition, active compounds read high
# Summary of the method: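 Growth of the mutant yeast was measured after compound exposure and referenced to vehicle-treated cultures.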
# [2] = NCI Yeast Anticancer Drug Screen. Data for the mec2-1 strain (AID 157); conditions: S. cerevisiae mec2-1 strain, active compounds read high
# Summary of the method: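 Growth inhibition is read against vehicle-treated controls after compound exposure of the mec2-1 yeast strain, which is defective in DNA damage repair or cell cycle control.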
# [3] = NCI Yeast Anticancer Drug Screen. Data for the sgs1 mgt1 strain (AID 161);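 also: 0% = growth of cultures given vehicle only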; conditions: S. cerevisiae sgs1 mgt1 strain, active compounds read high
# Summary of the method: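 Percent growth inhibition was derived by comparing compound-exposed mutant yeast with vehicle-exposed cultures. The strain carries alterations in DNA damage repair.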
# [4] = NCI Yeast Anticancer Drug Screen. Data for the cln2 rad14 strain (AID 165);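 also: 0% = growth equal to vehicle treated cultures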; conditions: S. cerevisiae cln2 rad14 strain, active compounds read high
# Summary of the method: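 Growth inhibition, relative to vehicle-treated controls, is the read-out. The test organism is a yeast strain with defined genetic alterations, cln2 rad14.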
# [5] = NCI Yeast Anticancer Drug Screen. Data for the bub3 strain (AID 167); conditions: S. cerevisiae bub3 mutant strain, active compounds read high
# Summary of the method: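 Whole-cell yeast assay. The mutant strain was incubated with compounds, and growth inhibition was determined by comparison with vehicle-treated cells.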
# [6] = NCI Yeast Anticancer Drug Screen. Data for the mlh1 rad18 strain (AID 175); conditions: S. cerevisiae mlh1 rad18 strain growth inhibition, active compounds read high
# Summary of the method: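 Cells of a genetically altered yeast strain, deficient in DNA damage repair, were treated with compound. Their growth was then compared with that of vehicle-treated cultures to give inhibition.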
# [7] = at 5.0 µM (retest, dose inferred, filed as 0.5)
# [8] = at 50.0 µM (retest, dose inferred, filed as 5.0)
SMILES,"growth inhibition [1, 7]","growth inhibition [1, 8]",growth inhibition ([1]; at 50.0 µM),"growth inhibition [2, 7]","growth inhibition [2, 8]",growth inhibition ([2]; at 50.0 µM),"growth inhibition [3, 7]","growth inhibition [3, 8]",growth inhibition ([3]; at 50.0 µM),"growth inhibition [4, 7] [%]","growth inhibition [4, 8]",growth inhibition ([4]; at 50.0 µM),"growth inhibition [5, 7]","growth inhibition [5, 8]",growth inhibition ([5]; at 50.0 µM),"growth inhibition [6, 7]","growth inhibition [6, 8]",growth inhibition ([6]; at 50.0 µM)
COc1ccc(C2Oc3ccc(Cl)cc3C=C2[N+](=O)[O-])cc1OC (stereo not given),89% (active),97% (active),74% (active),91% (active),96% (active),77% (active),86% (active),97% (active),85.5% (active),63,96% (active),84.3% (active),88% (active),96% (active),86.7% (active),95% (active),97% (active),86.2% (active)
CC1CCCN(c2cc(N(C)C)c([N+](=O)[O-])cc2F)C1 (stereo not given),34%,47%,32.2%,35%,49%,11.7%,37%,59%,38.2%,34,46%,51.5%,41%,86% (active),71.8% (active),45%,67%,37.5%
CCC(c1ccccc1)N1C(=O)c2ccccc2S1(=O)=O (stereo not given),-3%,-3%,33.4%,-2%,22%,14.3%,-1%,-2%,25.3%,-6,-3%,-19.6%,23%,50%,92.2% (active),-3%,-2%,32.5%
COc1nc(NC2OCC(O)C(O)C2O)c(Cl)c(=O)n1C (stereo not given),0%,-1%,-15.4%,-1%,-5%,-3.7%,-2%,-3%,11.4%,-1,-3%,30.4%,-2%,-4%,10.2%,-5%,-7%,-7.85%
O=[N+]([O-])c1ccc(N/N=C/c2cccnc2)cc1,20%,49%,66.4%,-5%,6%,-12.1%,1%,26%,60.1%,3,15%,-0.05%,3%,44%,29.4%,9%,26%,45.5%
C=C(CC)C[C@@H]1C[C@]2(C(=O)OC)c3[nH]c4ccccc4c3CCN2C1=O,-1%,94% (active),52.5%,0%,85% (active),26.9%,8%,98% (active),58.4%,15,77% (active),62.5%,2%,18%,48.5%,0%,96% (active),82.5% (active)
COc1ccc(CCC2(C)OCCC(C)O2)cc1 (stereo not given),12%,92% (active),-13.5%,13%,96% (active),-6.35%,16%,91% (active),-4.35%,10,95% (active),28.6%,-3%,76% (active),-16.1%,19%,94% (active),-26.8%
CC1(C)CC[C@]2(C(=O)O)[C@H](O)C[C@]3(C)C(=CC[C@@H]4[C@@]5(C)CC[C@H](OC6OCC(O)C(O)C6OC6OCC(O)C(O)C6OC6OCC(O)C(O)C6O)C(C)(C)[C@@H]5CC[C@]43C)[C@@H]2C1 (stereo not given in full),5%,7%,51.9%,12%,54%,57.1%,8%,33%,-13.4%,14,100% (active),54%,14%,100% (active),48.8%,5%,53%,52%
Cc1[nH]nc(C(=O)N(C)C)c1N=NN(C)C,-61%,93% (active),97.8% (active),-44%,91% (active),88.8% (active),-43%,88% (active),82% (active),-50,78% (active),79.8% (active),-65%,83% (active),79.2% (active),-105%,90% (active),95.6% (active)
Cc1nc(N)sc1N=Nc1ccccc1Br,-20%,89% (active),88% (active),-11%,97% (active),94.2% (active),0%,93% (active),92.1% (active),-5,62%,91.3% (active),-1%,91% (active),95.8% (active),34%,96% (active),95.8% (active)
